# Compounds with a hit are over-represented: about 11% of the library has one in this group of screens.
# NPSR antag = qHTS Assay for Antagonists of the Neuropeptide S Receptor: cAMP Signal Transduction; 220,000 compounds, 1% hits; AID 1461, 2008; Q6W5P4; Potency, µM (series often up to 38.3 µM), without a hit: top-dose activity change, negative = inhibition, usual class: inhibitors; CHO-NPSR cells, cAMP TR-FRET, antagonist mode; active means well fitted curve in the direction sought with a large enough effect; inconclusive means small, poorly fitted or top-dose-only effect, or another doubt; inactive means no such curve, though single readings can be large; an effect the other way counts as inactive or inconclusive; further: potency means the concentration at half of the fitted maximal effect; nearly all actives have a fitted effect of over 50% in size
# HPGD block = qHTS Assay for Inhibitors of HPGD (15-Hydroxyprostaglandin Dehydrogenase). purified HPGD, NADH fluorescence kinetic, PGE2 substrate. AID 894, 2007. 15-hydroxyprostaglandin dehydrogenase [NAD(+)] (Homo sapiens), P15428. Potency, µM, inactives show at the highest dose activity change, negative = inhibition, most hits filed as inhibitors. 150,000 compounds, 4.3% hits; further: potency means the concentration at half of the fitted maximal effect
# Target sequence (P15428 whole entry, looked up): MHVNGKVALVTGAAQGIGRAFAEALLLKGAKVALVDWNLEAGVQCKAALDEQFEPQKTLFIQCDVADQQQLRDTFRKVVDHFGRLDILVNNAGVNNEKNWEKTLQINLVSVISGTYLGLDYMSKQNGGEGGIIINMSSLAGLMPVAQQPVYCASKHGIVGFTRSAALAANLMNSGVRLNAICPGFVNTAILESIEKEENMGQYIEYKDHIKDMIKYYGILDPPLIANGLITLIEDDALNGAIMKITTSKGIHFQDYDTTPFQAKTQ
#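 20 nM HPGD preincubated 15 min at room temperature with compound in 50 mM Tris-HCl pH 8, 0.01% Tween 20. Started with 1 mM NAD+ and 30 uM prostaglandin E2; NADH fluorescence (360/450 nm) read 5 times over 30-s intervals, last minus first.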
# PNC assembly inh = High Content Assay for Compounds that inhibit the Assembly of the Perinucleolar Compartment. PC3M PTB-GFP, PNC prevalence imaging, 16 h; active compounds read low. activity change (PNC), negative = inhibition, % at 10 µM. 140,000 compounds, 3.1% hits. AID 2417, 2010;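 active means readout at or below -70, meaning at least 70% loss of cells showing the perinucleolar compartment, a nuclear body marking cancer cells; inconclusive means readout between -30 and a set limit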;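 further: plate controls were DMSO wells for no effect and camptothecin positive control wells for full effect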
#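 PC3M cells stably expressing PTB-GFP, 750–1000 cells/well, treated 16 h at 37 °C with compound (23 nl of library stock), in duplicate. After paraformaldehyde fixation and Hoechst stain, imaged at 20x; PNC prevalence scored by image analysis.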
# ALDH1A1 block = qHTS Assay for Inhibitors of Aldehyde Dehydrogenase 1 (ALDH1A1). Purified ALDH1A1, NADH fluorescence, propionaldehyde substrate. 220,000 compounds, 7.3% hits. Potency, µM (titrated, usually from 75.3 µM), inactives show at the highest dose activity, negative = inhibition, actives largely listed as inhibitors. AID 1030, 2008. Aldehyde dehydrogenase 1A1 (Homo sapiens), P00352;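 further: potency means the concentration at half of the fitted maximal effect; plate controls were no enzyme wells and a reference inhibitor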
# IMPase inh = qHTS Assay for Identifying the Cell-Membrane Permeable IMPase Inhibitors; Inositol monophosphatase 1 (Rattus norvegicus), P97697; 120,000 tested, under 10 active; inhibition (IP1 accumulation), % at 46.1 µM; CHO-M1 cells, IP1 accumulation, HTRF TR-FRET ratio; active means well fitted curve in the direction sought with a large enough effect in the signal ratio, not every such curve was filed as active; inconclusive means small, poorly fitted or top-dose-only effect, or a change in a side signal; inactive means no such curve, though single readings can be large or run the other way; the % refers to the signal ratio;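 further: cells stimulated with carbachol in lithium chloride buffer; plate controls were DMSO basal wells for no effect and reference inhibitor wells for full effect; higher means more IMPase inhibition seen as more IP1 and lower FRET ratio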
# Target sequence (P97697 whole entry, looked up): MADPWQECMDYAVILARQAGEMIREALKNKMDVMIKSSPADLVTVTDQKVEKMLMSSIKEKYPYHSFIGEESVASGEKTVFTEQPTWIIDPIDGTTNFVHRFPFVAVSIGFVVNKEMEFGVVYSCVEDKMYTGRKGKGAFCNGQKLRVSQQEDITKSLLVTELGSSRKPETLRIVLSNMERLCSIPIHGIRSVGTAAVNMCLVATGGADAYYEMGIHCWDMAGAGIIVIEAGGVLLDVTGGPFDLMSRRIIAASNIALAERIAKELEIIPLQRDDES
#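 Elevated IP1 in lysates lowers TR-FRET signal (665/620 ratio and 620 channel reported). Cells were CHO-M1, given carbachol (50 uM as added) plus 50mM LiCl, pH 7.4, 30 min, 37C; compounds titrated up to 46 uM; AC50 by Hill equation.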
# IMPase Li inh = qHTS Assay for Identifying the Cell-Membrane Permeable IMPase Inhibitors: Potentiation with Lithium; AID 1457, 2008; Potency, µM (highest dose often 59.4 µM), inactives show at the highest dose activity, negative = IMPase inhibition, usual class: inhibitors; CHO-M1 cells, IP1 TR-FRET (IP-One), carbachol + lithium; 210,000 compounds, 0.35% hits; active means well fitted curve in the direction sought with a large enough effect; inconclusive means small, poorly fitted or top-dose-only effect, or another doubt; inactive means no such curve, though single readings can be large; an effect the other way counts as inactive or inconclusive;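 further: IP1 builds up when IMPase is blocked and the TR-FRET signal falls; potency means the concentration at half of the fitted maximal effect; plate controls were basal vehicle for no effect and high inhibitor control for full effect; nearly all actives have a fitted effect of over 50% in size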
#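 CHO cells stably expressing M1 receptor (2000/well) were cultured 16–30 h, then exposed to compounds with a small lithium addition for 30 min at 37C. IP1 was measured by TR-FRET competition; AC50 from Hill fits.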
# The depositor's hits bear a star; ? = inconclusive; . = no result given; ! = not active in a repeat; [ ] = dose if it differs, or a comment. Unless noted, the call rests on the fitted dose curve; in most records, active means well fitted inhibition curve with a large enough effect (not every such curve was filed as active); inconclusive means small, poorly fitted or top-dose-only effect, or another doubt; inactive means no such curve, though single readings can be large or run the other way. Unless noted, on the % scale 0 is the no-effect control and ±100 the full control effect.
SMILES,NPSR antag,HPGD block,PNC assembly inh,ALDH1A1 block,IMPase inh,IMPase Li inh
CCc1n[nH]c(=S)n1/N=C/c1ccc(N(CC)CC)cc1,-27%,.,.,10µM*,.,-5%
COCCNC(=O)[C@H](C)[C@H]1C[C@]1(C)[C@H](NC(=O)OCc1ccccc1)c1ccccc1,-4%,-24%,-2,28µM*!,.,5%
N#Cc1c(NC(=O)CSc2nnnn2C2CCCCC2)sc2c1CCCC2,-12%[46.1 µM],.,50,?,-3,.
O=[N+]([O-])c1cc(C(F)(F)F)ccc1Sc1ccc2ccccc2n1,-21%[46.1 µM],16µM*,-20,?,-1,36%[38.3 µM]
Cc1ccc2nc(Cl)c(C3CC(c4ccco4)=NN3S(C)(=O)=O)cc2c1 (configuration not stated),6%[7.67 µM],.,.,.,.,.
O=C/C=C/c1ccc(O)cc1,.,-14%,.,3.5µM*,.,-6%
Cc1ccccc1Nc1nnc(SCc2cc(=O)n3ccsc3n2)s1,-11%[46.1 µM],28µM*,-20,?,7,8%[38.3 µM]
Cc1ccc(-c2cc(C(F)F)n3ncc(C(=O)N4CCCc5ccccc54)c3n2)cc1,-13%[46.1 µM],-15%,-100*,-1%,10,19%
COc1cccc(NC(=O)Cn2c(=O)n(-c3cc(OC)c(OC)c(OC)c3)c(=O)c3ccccc32)c1,1%,.,.,13%,.,-11%
CCOC(=O)c1c(C)nc(SCC(N)=O)c(C#N)c1-c1ccccc1,6%,0%,-114*,?,.,0%
COc1ccc2cc(C(=O)Nc3ccc(O)cc3)sc(=O)c2c1OC,-13%,25µM*,31,-15%,.,8%
CCC(C)NC(=O)CSc1nc2ccc(N3CCOCC3)cc2c(=O)n1CCc1ccccc1 (configuration not stated),?,-25%,?,?,3,13%[38.3 µM]
O=C(NCc1ccccc1)C(Cc1ccccc1)N1C(=O)C2C3CCC(C3)C2C1=O (configuration not stated),-8%[46.1 µM],-7%,-22,?,-1,16%[38.3 µM]
COc1ccc(N2CCN(C3CC(=O)NC3=O)CC2)cc1 (configuration not stated),-9%[46.1 µM],.,3,7%,1,.
O=C(CN1CCSCC1)N/N=C/c1ccccc1F,13%[46.1 µM],-23%,-11,?,7,31%[38.3 µM]
Nc1nc(NCc2ccco2)nc(N2CCN(Cc3ccccc3)CC2)c1[N+](=O)[O-],27%,.,.,-5%,.,.
COc1ccc(C2=NOC(C(=O)NCc3ccco3)C2)cc1 (configuration not stated),8%[46.1 µM],?,9,22µM*,0,40%[38.3 µM]
COc1cccc(/C=N/Nc2nc(Nc3ccccc3)nc(-n3nc(C)cc3C)n2)c1O,2.5µM*,-14%,14,6%,9,33%[38.3 µM]
O=C(Nc1ccc(F)cc1Cl)c1ccc2c(=O)n3c(nc2c1)CCCCC3,-24%[46.1 µM],4%,?,-10%,?,8%[38.3 µM]
Cc1cccc(SCc2noc(C(=O)NCC3CCCO3)c2C(=O)O)c1 (configuration not stated),-9%[46.1 µM],-14%,-90*,4%,-8,-28%[38.3 µM]
Cc1ccc(N2C(=O)CSC2=S)cc1C,2%,.,.,?,.,7%
Cc1cc(C(=O)COC(=O)c2ccc3c(c2)NC(=O)CS3)c(C)n1CC1CCCO1 (configuration not stated),7%,-12%,0,-11%,.,-1%
CC(=O)c1ccc(NC(=O)c2ccc(CSc3ccccc3)o2)cc1,?,-28%,-5,-15%,?,?
COC(=O)Oc1nsnc1N1CCOCC1,-1%[46.1 µM],14µM*,7,4µM*,-1,0%[38.3 µM]
COc1ccc(S(=O)(=O)Cc2ccc(C(=O)N3CCC(C(N)=O)CC3)o2)cc1,11%[46.1 µM],-8%,-85*,5%,-4,-2%[38.3 µM]
COc1cc(C2CC(=O)Oc3c(C(CCN4CCCC(C)C4)c4ccc(N(C)C)cc4)c(OC)cc(OC)c32)cc(OC)c1OC (configuration not stated),-10%,.,.,.,.,.
